# VDR inh = inhibitors of human vitamin D receptor; P11473; VDR-SRC2-3 peptide fluorescence polarization, 2 h; Potency, µM, without a hit: max response, negative = inhibition, usual class: inhibitors; 0.93% of 400,000 active; further: potency means the concentration at half of the fitted maximal effect; on the % scale 0 is the no-effect control and ±100 the full control effect
#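 Fluorescence polarization assay of small-molecule disruption of VDR binding to coregulator peptide SRC2-3. Compounds and controls pin-transferred, then read after 2 h incubation at ambient room temperature.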
# Tb PFK inh-1 = T. brucei PFK enzyme inhibition. O15648. AID 485367. Potency, µM (series often up to 57.5 µM), inactives show at the highest dose activity, negative = inhibition, hits mostly inhibitors. 0.17% of 330,000 active. T. brucei PFK, ADP-Glo luminescence;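 further: potency means the concentration at half of the fitted maximal effect; 0% = uninhibited 1x PFK enzyme wells and -100% = no-enzyme wells; nearly all actives have a fitted effect of over 60% in size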
#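 1.25 nM PFK with 0.5 mM F6P and 0.1 mM ATP in 0.1 M TEA pH 8.0, 5 mM MgCl2, incubated 45 min at room temperature; ADP measured by ADP-Glo luminescence; compounds titrated up to 57 uM.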
# PLK1 PBD inh = blocks phosphopeptide binding to human PLK1 polo-box domain. 2.8% of 360,000 active. P53350. Plk1 PBD binding of FITC phosphopeptide, fluorescence polarization. Potency, µM, without a hit: max response, negative = inhibition, actives largely listed as inhibitors. AID 720504; further: potency means the concentration at half of the fitted maximal effect; series mostly up to about 57 µM; on the % scale 0 is the no-effect control and ±100 the full control effect; nearly all actives have a fitted effect of over 65% in size
# Target sequence (P53350 whole entry, looked up, the tested form may be a part): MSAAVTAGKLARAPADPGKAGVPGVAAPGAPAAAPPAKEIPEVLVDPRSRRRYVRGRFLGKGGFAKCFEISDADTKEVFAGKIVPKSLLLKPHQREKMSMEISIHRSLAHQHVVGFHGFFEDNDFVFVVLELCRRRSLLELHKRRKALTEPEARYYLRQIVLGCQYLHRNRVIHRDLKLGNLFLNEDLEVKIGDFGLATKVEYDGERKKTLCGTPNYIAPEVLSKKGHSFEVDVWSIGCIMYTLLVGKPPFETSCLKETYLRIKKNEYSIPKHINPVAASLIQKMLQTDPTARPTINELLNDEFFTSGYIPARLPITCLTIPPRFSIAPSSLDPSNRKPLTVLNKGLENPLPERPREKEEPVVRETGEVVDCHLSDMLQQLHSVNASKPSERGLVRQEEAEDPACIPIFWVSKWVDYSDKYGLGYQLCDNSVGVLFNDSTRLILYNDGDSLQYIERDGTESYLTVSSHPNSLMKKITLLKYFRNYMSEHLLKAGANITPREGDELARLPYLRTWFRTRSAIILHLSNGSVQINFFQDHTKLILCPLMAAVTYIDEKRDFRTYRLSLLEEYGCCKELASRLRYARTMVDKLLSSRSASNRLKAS
# BRCA1 expr up = BRCA1 expression activation; MCF7-BRCA1-FFLuc reporter, luminescence, 48 h; response scale: scaled: vehicle 0%, 10 µM genistein 100%; Potency, µM (top dose mostly 46.1 µM), without a hit: at the top dose activation, usual class: activators; 1.1% of 380,000 active; AID 624202; further: potency means the concentration at half of the fitted maximal effect; nearly all actives have a fitted effect of over 80% in size
#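 MCF7 cells carrying a BRCA1-firefly luciferase reporter (2000 cells/well, phenol-red free MEM) were attached for 2 h at 37 °C, then given compounds for 48 h. Luminescence was read 15 min after luciferase reagent; activity normalized to genistein (10 microM) and DMSO.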
# TbPFK ATP = Tb phosphofructokinase inhibition, orthogonal luminescence. shares compounds with Tb PFK inh-1. Tb PFK enzyme, ATP depletion, Kinase-Glo Plus luminescence. Potency, µM (series often up to 57.5 µM), without a hit: top-dose inhibition. 47% of 1,100 active. AID 504636; calls by dose curve; further: potency means the concentration at half of the fitted maximal effect; nearly all actives have a fitted effect of over 60% in size
# Tb PFK inh-2 = validation of T. brucei phosphofructokinase inhibitors; purified T. brucei PFK, ADP-Glo luminescence, 45 min; AID 504637; 41% of 1,100 active; shares compounds with Tb PFK inh-1; Potency, µM (doses to about 57.5 µM), inactives show at the top dose activity change, negative = inhibition, most hits filed as inhibitors;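 further: potency means the concentration at half of the fitted maximal effect; plate controls were full PFK enzyme control for no effect and no enzyme control for full effect; nearly all actives have a fitted effect of over 60% in size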
# USP1 UbRho = validation of human USP1/UAF1 inhibitors | 50% of 50 active | Potency, µM (series often up to 56.8 µM), inactives show at the top dose activity change, negative = inhibition, usual class: inhibitors | shares compounds with VDR inh | Ub-Rhodamine cleavage, fluorescence kinetic read
# VDR confirm = confirmation of human vitamin D receptor inhibitors | Potency, µM, hits mostly inhibitors | shares compounds with VDR inh | VDR-coactivator inhibition assay, qHTS confirmation | 89% of 840 active | AID 602199; further: potency means the concentration at half of the fitted maximal effect
# VDR FP = VDR (human) coactivator binding inhibition, fluorescein polarization; shares compounds with VDR inh; VDR-coactivator binding, fluorescein fluorescence polarization; Potency, µM (top dose mostly 57.1 µM), for inactives: top-dose activity change, negative = inhibition, hits mostly inhibitors; 48% of 840 active; AID 602200; further: potency means the concentration at half of the fitted maximal effect
# VDR bla reporter = confirmation of human vitamin D receptor inhibitors in reporter cells; shares compounds with VDR inh; 23% of 840 active; AID 602202; Potency, µM (titrated, usually from 46.1 µM), for inactives: at the highest dose activity change, negative = inhibition, hits mostly inhibitors; VDR beta-lactamase reporter cells, FRET ratio; cells co-treated with VDR agonist LG190178; further: potency means the concentration at half of the fitted maximal effect; on the % scale 0 is the no-effect control and ±100 the full control effect
# VDR cytotox = counter-screen for vitamin D receptor inhibitors: cytotoxicity; shares compounds with VDR inh; cytotoxicity counter-screen, cell viability, qHTS; Potency, µM (titrated, usually from 48.3 µM), inactives show at the top dose activity change, negative = cytotoxicity, usual class: cytotoxic; 18% of 840 active; AID 602204;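 further: potency means the concentration at half of the fitted maximal effect; plate controls were DMSO for no effect and high-concentration cycloheximide for full effect; nearly all actives have a fitted effect of over 75% in size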
# TbPYK confirm = Trypanosoma brucei pyruvate kinase inhibition, cherry-pick confirmation | shares compounds with PLK1 PBD inh | recombinant TbPYK, Kinase-Glo ATP luminescence | Potency, µM (titrated, usually from 76.9 µM), for the others: at the highest dose activity change, negative = inhibition, usual class: inhibitors | 67% of 890 active | AID 720569; further: potency means the concentration at half of the fitted maximal effect; on the % scale 0 is the no-effect control and ±100 the full control effect; nearly all actives have a fitted effect of over 70% in size
# TbPYK ADP-Glo = orthogonal confirmation of Trypanosoma brucei pyruvate kinase inhibitors | shares compounds with PLK1 PBD inh | recombinant TbPYK, ADP-Glo luminescence, 60 min | Potency, µM (titrated, usually from 76.9 µM), without a hit: at the highest dose activity change, negative = inhibition, usual class: inhibitors | 62% of 890 active | AID 720584; further: potency means the concentration at half of the fitted maximal effect; on the % scale 0 is the no-effect control and ±100 the full control effect; nearly all actives have a fitted effect of over 75% in size
# Active calls of the source: *; ? = inconclusive; · = no result shown. Sampled rows, rich in hits. Any-hit rate of the full collection: about 3.9%. Unless noted, the call rests on the fitted dose curve; in most records, active means well fitted curve in the direction sought with a large enough effect; inconclusive means small, poorly fitted or top-dose-only effect, or another doubt; inactive means no such curve, though single readings can be large; an effect the other way counts as inactive or inconclusive.
SMILES,VDR inh,Tb PFK inh-1,PLK1 PBD inh,BRCA1 expr up,TbPFK ATP,Tb PFK inh-2,TbPYK confirm,TbPYK ADP-Glo,others
O=c1c2ccccc2nc(-c2ccco2)n1-c1cccnc1,23.0%,1.6%,-0.4%,2.6%,·,·,·,·,
COc1ccc(C2NCc3ccccc3-n3cccc32)cc1 (centres undefined),-5.3%,-0.3%,2.0%,30.2%,·,·,·,·,
COc1ccccc1NS(=O)(=O)c1cc(NC(=O)c2ccc(Cl)nc2)ccc1N1CCCC1,?,16.9µM*,4.74µM*,-66.6%,4.78µM*,6.01µM*,4.47µM*,6.31µM*,
S=C(c1ccc(Br)cc1)N1CCN(Cc2ccccc2)CC1,?,?,6.7µM*,-15.1%,8.49µM*,26.9µM*,1.26µM*,8.91µM*,
Clc1ccc2scc(CN3CCCCC3)c2c1,-14.3%,?,-18.3%,-15.6%,?,?,·,·,
C[C@@H]1O[C@H](C[N+](C)(C)C)C[C@H]1O,-4.0%,·,·,·,·,·,·,·,
COc1ccc(OC)c(-c2c3cc(O)c(=O)cc-3oc3cc(O)c(O)cc23)c1,25.1µM*,9.53µM*,2.12µM*,-84.7%,?,3.79µM*,·,·,VDR confirm=23.8*;VDR FP=?;VDR bla reporter=-24.1%;VDR cytotox=?
O=C(/C=C1\C(=O)Nc2ccccc21)/C=C1\C(=O)Nc2ccccc21,56.2µM*,?,8.44µM*,-62.0%,1.69µM*,4.78µM*,17.8µM*,17.8µM*,VDR confirm=11.9*;VDR FP=?;VDR bla reporter=?;VDR cytotox=?
COc1cc(N[C@@H](C)CCCN)c2ncccc2c1,4.6%,·,·,·,4.0%,-5.3%,·,·,USP1 UbRho=20µM*
CCOC(=O)C1=C(C)c2ccccc2N(C(=O)OC)C1(C)C(=O)OCC (centres undefined),?,?,?,-23.9%,21.3µM*,?,31.6µM*,39.8µM*,
Oc1ccc(C(=S)N2CCN(Cc3ccccc3)CC2)cc1,50.1µM*,?,2.67µM*,-0.6%,9.53µM*,19µM*,15.8µM*,31.6µM*,
CCC(C(=O)Nc1ccccc1F)N1C(=O)CN=C(c2ccccc2)c2ccccc21 (centres undefined),-12.8%,·,·,·,·,·,·,·,
Oc1ccc(/C=N/Nc2nccnc2Cl)cc1,-12.5%,?,-11.3%,71.2%,-31.0%,19µM*,15.8µM*,13.3%,
Cc1cc(NS(=O)(=O)c2ccc(NC(=O)/C=C/c3ccc(C)o3)cc2)nc(C)n1,?,?,8.44µM*,-7.0%,-12.3%,?,7.94µM*,11.2µM*,
O=C(COc1ccccc1[N+](=O)[O-])N1CCN(CCc2ccccn2)CC1,5.1%,·,·,·,·,·,·,·,
COc1cc2c(cc1O)[C@H]1Cc3ccc(OC)c(O)c3CN1CC2,-11.4%,·,·,·,0.5%,-1.5%,·,·,USP1 UbRho=?
COc1cc(-c2ccc(N)c(OC)c2)ccc1N,-12.9%,0.6%,-13.5%,-5.7%,·,·,·,·,
CN1CCN(C(=O)c2sc(=S)n(-c3ccccc3)c2N)CC1,44.7µM*,10.7µM*,1.5µM*,0.1%,3.79µM*,5.36µM*,0.631µM*,0.891µM*,VDR confirm=10.6*;VDR FP=?;VDR bla reporter=-4.7%;VDR cytotox=-4.5%
COc1ccc2c(c1)CC1(CN2C)C(=O)NC(=O)N(CCc2ccccc2)C1=O (centres undefined),?,0.2%,-20.6%,-30.5%,·,·,·,·,
CN1CCc2cc3c(c4c2[C@H]1Cc1ccccc1-4)OCO3,1.0%,·,·,·,·,·,·,·,
CC(=O)Oc1ccc2c3c1OC1[C@@H](OC(C)=O)C=C[C@H]4[C@H](C2)N(C)CC[C@]314 (some centres undefined),2.2%,·,·,·,·,·,·,·,
CCOP(=S)(OCC)OCCSCC,-12.0%,·,·,·,·,·,·,·,
Fc1cc2ncn(Cc3ccccc3)c2cc1F,-0.5%,?,0.9%,-2.5%,?,?,·,·,
CC1(C)C(O)CC(O)[C@]2(C)C1CC(=O)[C@]1(C)C2CC[C@@]2(C)C(c3ccoc3)OC(=O)C3OC321 (some centres undefined),1.2%,·,·,·,·,·,·,·,
N#CC(C#N)=NNc1ccc([N+](=O)[O-])cc1,?,0.2%,5.9%,-57.8%,·,·,·,·,
SMILES,VDR inh,Tb PFK inh-1,PLK1 PBD inh,BRCA1 expr up,TbPFK ATP,Tb PFK inh-2,TbPYK confirm,TbPYK ADP-Glo,others
ClC(Cl)(c1nnnn1-c1ccccc1)c1nnnn1-c1ccccc1,3.55µM*,10.7µM*,1.89µM*,-61.0%,3.38µM*,10.7µM*,·,·,VDR confirm=3.36*;VDR FP=?;VDR bla reporter=?;VDR cytotox=16.4µM*
CCOc1cc(/C=C\[N+](=O)[O-])ccc1OCC(=O)N1CCOCC1,28.2µM*,?,21.2µM*,-18.8%,-33.6%,?,·,·,VDR confirm=26.7*;VDR FP=?;VDR bla reporter=?;VDR cytotox=?
COc1ccc(NC(=O)N2CCCC3(CCN(C(=O)Oc4ccccc4)CC3)C2)cc1,2.9%,·,·,·,·,·,·,·,
COc1ccc(CCN)cc1O,-9.0%,·,-0.4%,13.7%,·,·,·,·,
CN1CCN(C(=S)c2ccc(Br)cc2)CC1,?,?,4.23µM*,-14.9%,12µM*,13.5µM*,7.08µM*,7.94µM*,
O=[N+]([O-])c1ccc(Sc2cccc[n+]2[O-])c2nonc12,8.91µM*,10.7µM*,0.947µM*,-91.5%,2.69µM*,9.53µM*,·,·,VDR confirm=5.97*;VDR FP=?;VDR bla reporter=3.66µM*;VDR cytotox=?
Oc1ccc(C2C[C@H]3CC[C@@H]2C3)cc1O (some centres undefined),-13.5%,?,?,-47.5%,12µM*,13.5µM*,10µM*,14.1µM*,
COc1ccc(N2C(=O)NC(=O)/C(=C\c3cn(C)c4ccccc34)C2=O)cc1,-4.0%,-1.3%,-0.7%,-16.5%,·,·,·,·,
Cc1cc(OC(F)F)ccc1NC(=O)Nc1ccc([N+](=O)[O-])cc1,3.5%,?,-0.1%,-86.7%,?,?,·,·,
